Screening data from PubChem.
tim10-1 inh = growth inhibitors of tim10-1 mutant yeast, primary screen, luminescence, uHTS | S. cerevisiae tim10-1 ts strain growth, BacTiter-Glo, 24 h | inhibition, % at 20 µM | actives 2.2% (n = 330,000);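 active = inhibition of at least 40%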;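 also: mutant grown at 25 °C; 0% = DMSO wells with yeast and 100% = wells holding no yeast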
TIM10 inh = growth inhibitors of isogenic TIM10 control yeast, primary screen, counter-screen for tim10-1 yeast inhibitor project, luminescence, uHTS | actives 1.4% (n = 330,000) | inhibition, % at 10 µM | AID 463195, 2010 | S. cerevisiae TIM10 strain growth, BacTiter-Glo luminescence, 24 h;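 active = inhibition of 40% or more at the single tested concentration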;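 also: wild-type TIM10 isogenic control strain grown at permissive 25 °C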
SKKanGAS inh = S. pyogenes SKKanGAS growth inhibitors in kanamycin, primary screen, streptokinase expression inhibitor project, SKKanGAS strain, BacTiter-Glo luminescence. inhibition, % at 7.5 µM. 6 h. actives 1.3% (n = 300,000);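 active = mean replicate score, as percent of positive control median, at least 50; inconclusive = mean below 50 but one replicate at or above 50; inactive = mean and every replicate below 50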;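 also: strain carries kanamycin resistance gene driven by streptokinase promoter and grows in 40 µg/ml kanamycin; loss of luminescence reflects streptokinase promoter inhibition or plain growth inhibition; 0% = median of DMSO wells and 100% = positive control at its reference dose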
Calb FLC = C. albicans growth inhibition with fluconazole, primary screen, CaCi-2 strain, Alamar Blue fluorescence | growth inhibition, % (concentration not given with the values) | C. albicans CaCi-2 (fluconazole-resistant clinical isolate) + fluconazole, 48 h | actives 0.57% (n = 300,000) | AID 1979, 2009;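 active = growth inhibition above about 58% in most replicates, limit read from the data, passing the limit was not always enough; inconclusive = exactly half the replicates above a set limit; inactive = most replicates below a set limit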;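 also: all wells also contain fluconazole at 8 µg/ml as a sub-toxic cotreatment; 0% = median of DMSO wells and 100% = median of geldanamycin control wells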
tim23-1 inh = growth inhibitors of tim23-1 mutant yeast, primary screen, luminescence, uHTS. S. cerevisiae tim23-1 growth, BacTiter-Glo luminescence, 24 h. inhibition, % at 20 µM. actives 1.3% (n = 330,000);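 active = growth inhibition of the mutant yeast at or above 50%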;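 also: temperature-sensitive mutant grown at 25 °C; plate controls were DMSO-treated mutant yeast for no effect and medium wells lacking yeast for full effect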
PfHsp90 yeast 2 = growth inhibition of PfHsp90-expressing yeast, primary screen, antimalarial PfHsp90 inhibitor project, S. cerevisiae, BacTiter-Glo luminescence, single point, set 2; BacTiter-Glo ATP, 48 h; yeast lacking PDR1 and PDR3 efflux regulators; inhibition, % at 9.4 µM; actives 0.32% (n = 310,000); AID 504621, 2011;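 active = every replicate shows inhibition above about 80%, whatever the replicate mean, limit read from the data; inconclusive = mean inhibition reaches the set limit but some replicate falls short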;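 also: 0% = DMSO neutral controls and 100% = 20 µM radicicol positive controls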
tim10-1 conf = growth inhibitors of tim10-1 mutant yeast, confirmation, single concentration, luminescence, S. cerevisiae. inhibition, % at 20 µM. S. cerevisiae tim10-1 ts strain growth, BacTiter-Glo, 24 h. actives 56% (n = 7,400). shares compounds with tim10-1 inh;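 active = inhibition of yeast growth at or above a set limit in either of two repeat tests at 20 µM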;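 also: tim10-1 mutant grown at permissive 25 °C to find synthetic lethal compounds; 0% = DMSO yeast wells and 100% = medium wells without yeast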
TIM10 conf = growth inhibitors of wild-type TIM10 yeast, confirmation, counter-screen for tim10-1 synthetic lethality project, single concentration, luminescence, S. cerevisiae | AID 463215, 2010 | S. cerevisiae tim10 strain growth, BacTiter-Glo luminescence, 24 h | actives 63% (n = 4,600) | shares compounds with TIM10 inh | inhibition, % at 10 µM;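 active = inhibition of yeast growth at or above a set limit in either of two replicates at 10 µM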;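 also: this counterscreen used the strain with wild-type TIM10; 0% = yeast with DMSO and 100% = medium wells lacking yeast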
tim23-1 confirm = tim23-1 mutant yeast growth inhibitors, confirmation, luminescence, single concentration; shares compounds with tim23-1 inh; inhibition, % at 20 µM; AID 463218, 2010; actives 83% (n = 4,400); S. cerevisiae tim23-1 growth, BacTiter-Glo luminescence, 24 h;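 active = inhibition above about 39% in either of two replicate wells at 20 µM, limit read from the data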;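 also: temperature-sensitive tim23-1 mutant grown at 25 °C; 0% = DMSO wells with yeast and 100% = medium wells without yeast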
* = called active by the depositor; ? = inconclusive; nt = no result shown. An excerpt weighted towards active compounds, which were near 4.7% of everything screened.

SMILES	tim10-1 inh	TIM10 inh	SKKanGAS inh	Calb FLC	tim23-1 inh	PfHsp90 yeast 2	tim10-1 conf	TIM10 conf	tim23-1 confirm
O=C(Nc1ccc(NC(=O)c2ccco2)cc1)c1ccco1	-22	19	-1	0	46	3	nt	nt	nt
CC(C)(C)c1cc(C(=O)CCN2CCOCC2)cc(C(C)(C)C)c1O	77*	76*	1	6	74*	-9	76*	80*	56*
CCOc1cc(/C=C2\N=C(SCC)SC2=O)cc([N+](=O)[O-])c1OC(C)=O	32	17	17	-5	6	-20	nt	nt	nt
COC1=C(C)C(O)=C(C(=O)/C=C/c2ccccc2)C(=O)C1(C)C	44*	18	-3	-11	57*	20	21	nt	48*
O=C(C1=C(O)/C(=C/c2ccc(O)cc2)CCC1)C(F)(F)F	50*	17	nt	1	52*	-2	16	nt	59*
Cc1ccc(S(=O)(=O)N2CCN(C(=O)COC(=O)/C=C/c3ccccc3[N+](=O)[O-])CC2)c(C)c1	16	1	-6	-5	-2	-7	nt	nt	nt
N/C(=N\OC(=O)c1ccccc1Cl)c1ccccc1	52*	47*	-2	-3	57*	-10	55*	43*	52*
CC(C)CNC(=O)c1oc2ccccc2c1COc1ccccc1	29	11	18	-2	22	-9	nt	nt	nt
Cc1cc2n(n1)SC(Nc1cc(Cl)ccc1Cl)N2 (stereo not given)	47*	48*	-9	?	55*	-9	35*	45*	37*
COC(=O)COc1ccc(-c2ccccc2)cc1C=O	66*	73*	-3	-2	65*	-4	60*	73*	83*
CC1=NN(c2ccc(Cl)c(C(=O)O)c2)C(=O)/C1=C\c1ccc(-c2ccc(C(=O)O)cc2)o1	nt	nt	3	-12	nt	-9	nt	nt	nt
CN(C)C(=O)COC(=O)c1ccccc1NC(=O)c1ccco1	5	7	-2	-2	21	-10	nt	nt	nt
COc1ccc(-c2nn(C)c3sc(C(=O)NCc4ccco4)cc23)cc1OC	-21	-31	5	-3	-20	-21	nt	nt	nt
N#CCC(=O)Nc1ccc(C(=O)N2CCN(c3ccccn3)CC2)cc1	1	10	1	3	11	14	nt	nt	nt
CC1CCN(C2=NC(=O)/C(=C/c3ccccc3F)S2)CC1	46*	13	5	2	52*	22	35*	nt	53*
CCOC(=O)N1CCN(S(=O)(=O)N2CCCC(C(=O)NCCCN3CC(C)CC(C)C3)C2)CC1 (stereo not given)	16	15	-2	-7	3	14	nt	nt	nt
Cc1cc2sc3nc(=O)n(-c4ccccc4)c(=O)n3c2cc1C	22	23	0	1	0	-6	nt	nt	nt
COc1cccc(Nc2nc(Nc3ccc(Cl)c(C(=O)O)c3)nc(C)c2[N+](=O)[O-])c1	14	7	nt	nt	27	-14	nt	nt	nt
COc1ccc(OCC(=O)NNC(=O)C(=O)Nc2cc(OC)ccc2OC)cc1	5	-2	-3	?	3	-8	nt	nt	nt
O=C(COC(=O)CSc1ccc(Cl)cc1)NCCc1ccccc1	16	10	nt	nt	10	nt	nt	nt	nt
Cc1nn(-c2ccccc2)c(Cl)c1/C=C(\C#N)C(=O)NC(C)C	56*	53*	-3	3	73*	-10	72*	56*	60*
Cc1ccc(C(C[N+](=O)[O-])c2c(C)[nH]n(-c3ccccc3)c2=O)cc1 (stereo not given)	42*	29	0	9	75*	-4	25	nt	61*
Cc1cc(-c2n[nH]c(=S)n2/N=C/C(Cl)=C/c2ccccc2)n[nH]1	51*	54*	22	10	54*	6	47*	-8	48*
COc1ccc(Cl)cc1NC(=O)COC(=O)c1c(-c2ccccc2)noc1C	15	9	nt	nt	29	16	nt	nt	nt
O=c1ccc2cc3c(-c4ccccc4)coc3cc2o1	60*	46*	9	10	64*	-13	61*	58*	66*
SMILES	tim10-1 inh	TIM10 inh	SKKanGAS inh	Calb FLC	tim23-1 inh	PfHsp90 yeast 2	tim10-1 conf	TIM10 conf	tim23-1 confirm
COc1ccc2cc3cc(C(=O)NCCN4CCc5ccccc5C4)oc3nc2c1	75*	86*	5	nt	63*	-31	68*	-2	36
COc1ccc(/C=C/C(=O)NCCSCc2ccco2)cc1OC	8	10	3	4	15	4	nt	nt	nt
Cc1cccc(NC(=S)N2CCC(NC(=O)c3ccco3)CC2)c1	-9	4	-2	-5	3	3	nt	nt	nt
CC(=O)NCc1ccc(C(=O)O)cc1	-9	-16	-3	-1	-4	4	nt	nt	nt
COc1cc(/C=C/C(=O)c2c(O)ccc3c(C)cc(=O)oc23)ccc1O	78*	57*	33	1	73*	-33	72*	73*	82*
CCCCCCCCCC[N+](C)(C)CC/C=C1/c2ccccc2Sc2ccc(Cl)cc21	98*	83*	95*	?	92*	106*	97*	86*	94*
CCOC(=O)C(=CNc1cc(C)nn1-c1ccc(Cl)cc1)C(=O)OCC	24	14	-7	1	-9	9	nt	nt	nt
CC(N=Cc1cc([N+](=O)[O-])ccc1O)c1ccccc1 (stereo not given)	26	8	1	-8	22	4	nt	nt	nt
CCOc1ccc(/C=C/[N+](=O)[O-])c2ccccc12	51*	65*	3	4	73*	-61	-9	55*	-108
O=c1n(Cc2ccc(Cl)cc2)c2sc3c(c2c2ncnn12)CCCC3	44*	-2	32	-1	68*	-27	27	nt	58*
Cn1ncc(Cl)c1C(=O)N1CCN(c2ccc(Cl)c(Cl)c2)CC1	41*	27	-2	65	50*	-29	20	nt	42*
CC1CC(C)(C)NC(=S)N1CCCC(=O)Nc1ccc(Cl)cc1 (stereo not given)	26	13	-1	-9	-11	36	nt	nt	nt
